# In PubChem BioAssay (NCI):
# This is part of a sample that, as a whole, favours compounds with a hit. Of some 83,000 tested, about 20% had one in any assay.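 Growth was measured after 48 h exposure to one concentration of compound in 96-well plates. Values under 10 count as active.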 Calls of active or inactive are those of the source.
# System: NCI-H23 lung
# Assay: NCI-60 one-dose screen, 48 h (100 = growth as untreated, 0 = no growth, -100 = all killed)
# Conditions: 10 µM unless noted
row,Compound,growth
1,COc1ccc(C(=O)NC(=O)Nc2ccc3c(c2)NC(=O)/C3=C\c2[nH]c(C)c(CCC(=O)O)c2C)c(F)c1,40.4% (inactive)
2,Cn1c(I)c(C#C[Si](C)(C)C)c(=O)[nH]c1=O,17.9% (inactive)
3,COC(=O)c1oc2c(C(C)=O)c(OCCCN(C)C)ccc2c1C,97.3% (inactive)
4,CC(C)NCC(O)COc1ccc(CC(N)=O)cc1 (stereo not drawn),105% (inactive)
5,O=C(NCCNc1nccc(-c2c(-c3cccc(O)c3)nc3sccn23)n1)Nc1cccc(C(F)(F)F)c1,96.2% (inactive)
6,CNCCCOc1c(Br)cc(CCNC(=O)/C(Cc2ccc(OC)c(Br)c2)=N/O)cc1Br,62.7% (inactive)
7,COc1cccc(-c2nc3sccn3c2-c2ccnc(NCCNC(=O)c3ccccc3)n2)c1,87.3% (inactive)
8,O=C(N/N=C1\SCC(=O)N1c1ccccc1)c1cc(-c2cc3ccccc3o2)nn1-c1ccccc1,44.8% (inactive)
9,Cc1ccc2c(c1)Nc1ccc(C)cc1C2(C)C,94.9% (inactive)
10,COc1cc(NC(C)CCCN2C(=O)c3ccccc3C2=O)c2nccc(C)c2c1OC (stereo not drawn),90.1% (inactive)
11,NCC(=O)NS(=O)(=O)OC[C@H]1O[C@@H](n2cnc3c(N)ncnc32)[C@H](O)[C@@H]1O,5.7% (active)
12,CCN(CC)CC(=O)Nc1c(C)cccc1C,106% (inactive)
13,Nc1ncnc2c1c(-c1ccc(Oc3ccccc3)cc1)nn2C[C@@H]1SSC[C@H]1O,40.6% (inactive)
14,COc1cc(/C=C\c2cc(/C=C\c3ccc(O)c(OC)c3)n(C(=O)CNc3ccccc3OC)n2)ccc1O,69.7% (inactive)
15,O=C1OC(N(Cc2ccc(Cl)cc2)c2ccccc2)c2ccccc21 (stereo not drawn),99.7% (inactive)
16,CN(C)CC/C=C1\c2ccccc2Sc2ccc(Cl)cc21,80% (inactive)
17,O=C(Nc1cccc(-n2ccc3c(NC(=O)c4ccccc4)nccc32)c1)Nc1cc(C(F)(F)F)cc(C(F)(F)F)c1,3.76% (active)
18,CCCCC(=O)Nc1nc2ccc(SCCC)cc2s1,68.5% (inactive)
19,CCN(CC)c1ccc(C2CC(c3cc(OC)c(OC)c(OC)c3)=NN2)cc1 (stereo not drawn),32.3% (inactive)
20,c1ccc2nc(Cn3cc[n+](Cc4ccc5ccccc5n4)c3)ccc2c1,48.7% (inactive)

row,Compound,growth
1,Clc1ccc(OCc2nc(-c3ccccc3)n[nH]2)c(Cl)c1,97.6% (inactive)
2,CC(C)CNCC(=O)Nc1ccc(Cc2ccc(NC(=O)CNCC(C)C)cc2)cc1,84% (inactive)
3,O=C(O)c1ccc(-n2cc(/C=N/Nc3ccc(F)cc3)c(-c3cccc(C(F)(F)F)c3)n2)cc1,81% (inactive)
4,CCCCCCCCCCCCCCCCCCNCc1ccc(Cl)cc1,-65.4% (active)
5,COc1ccc(CCNC=O)cc1OC,101% (inactive)
6,O=C(COc1ccc(Cl)cc1Cl)N1N=C(c2ccc(Cl)cc2Cl)CC1(O)c1cc(F)c(Cl)cc1Cl (stereo not drawn),98.7% (inactive)
7,Cc1nccc2c3ccc(OCc4cn(Cc5ccc(Br)cc5)nn4)cc3n(CCCc3ccccc3)c12,82.5% (inactive)
8,COc1ccc(-c2c(C#N)cnc(N)c2-c2nc3cc(C)c(C)cc3[nH]2)cc1,44.9% (inactive)
9,O=c1c2ccccc2[nH]n1Cc1ccc2c(c1)OCO2,106% (inactive)
10,COc1cc(Nc2ncccc2C(=O)Nc2nc3ccc(F)cc3s2)cc(OC)c1OC,55.8% (inactive)
11,Cc1ccc(Cn2cc(COc3ccc4c5ccnc(C)c5n(CCCc5ccccc5)c4c3)nn2)cc1,84.3% (inactive)
12,O=C(Nc1ccc(-n2ccc3c(NC(=O)c4ccccc4)ncnc32)cc1)Nc1ccc(Cl)c(C(F)(F)F)c1,-28.2% (active)
13,CCCCOc1c(N)cc(Cl)cc1C(=O)OCCN(CC)CC,104% (inactive)
14,CC(Cl)(CCl)CS(=O)(=O)c1ccc(Cl)cc1 (stereo not drawn),101% (inactive)
15,CCc1c(C)c2cc3c(c(C)c2oc1=O)OCC(=O)N3,63.5% (inactive)
16,Cc1ccc(NC(=O)CN2CCOCC2)cc1Cl,101% (inactive)
17,CC1(C)CC(=O)C2=C(C1)OC1=C(C(=O)CC(C)(C)C1)C2c1ccc(OCc2cn(-c3ccc(F)cc3F)nn2)cc1,102% (inactive)
18,COc1cccc(-c2nc3sccn3c2-c2ccnc(NCCNC(=O)Nc3cccc(C(F)(F)F)c3)n2)c1,83.8% (inactive)
19,CN(C)c1ccc(/C=N/N=C(N)N)cc1,81.2% (inactive)

# System: NCI-H226 lung
# Assay: as above
# Conditions: 10 µM unless noted
row,Compound,growth
1,COc1ccc(C(=O)NC(=O)Nc2ccc3c(c2)NC(=O)/C3=C\c2[nH]c(C)c(CCC(=O)O)c2C)c(F)c1,45% (inactive)
2,Cn1c(I)c(C#C[Si](C)(C)C)c(=O)[nH]c1=O,78.9% (inactive)
3,COC(=O)c1oc2c(C(C)=O)c(OCCCN(C)C)ccc2c1C,96.1% (inactive)
4,CC(C)NCC(O)COc1ccc(CC(N)=O)cc1 (stereo not drawn),102% (inactive)
5,O=C(NCCNc1nccc(-c2c(-c3cccc(O)c3)nc3sccn23)n1)Nc1cccc(C(F)(F)F)c1,97% (inactive)
6,CNCCCOc1c(Br)cc(CCNC(=O)/C(Cc2ccc(OC)c(Br)c2)=N/O)cc1Br,77.3% (inactive)
7,COc1cccc(-c2nc3sccn3c2-c2ccnc(NCCNC(=O)c3ccccc3)n2)c1,79.3% (inactive)
8,O=C(N/N=C1\SCC(=O)N1c1ccccc1)c1cc(-c2cc3ccccc3o2)nn1-c1ccccc1,118% (inactive)
9,Cc1ccc2c(c1)Nc1ccc(C)cc1C2(C)C,98.3% (inactive)
10,COc1cc(NC(C)CCCN2C(=O)c3ccccc3C2=O)c2nccc(C)c2c1OC (stereo not drawn),94.1% (inactive)
11,NCC(=O)NS(=O)(=O)OC[C@H]1O[C@@H](n2cnc3c(N)ncnc32)[C@H](O)[C@@H]1O,-54.6% (active)
12,CCN(CC)CC(=O)Nc1c(C)cccc1C,92.9% (inactive)
13,Nc1ncnc2c1c(-c1ccc(Oc3ccccc3)cc1)nn2C[C@@H]1SSC[C@H]1O,-3.02% (active)
14,COc1cc(/C=C\c2cc(/C=C\c3ccc(O)c(OC)c3)n(C(=O)CNc3ccccc3OC)n2)ccc1O,86% (inactive)
15,O=C1OC(N(Cc2ccc(Cl)cc2)c2ccccc2)c2ccccc21 (stereo not drawn),92.9% (inactive)
16,CN(C)CC/C=C1\c2ccccc2Sc2ccc(Cl)cc21,102% (inactive)
17,O=C(Nc1cccc(-n2ccc3c(NC(=O)c4ccccc4)nccc32)c1)Nc1cc(C(F)(F)F)cc(C(F)(F)F)c1,26.3% (inactive)
18,CCCCC(=O)Nc1nc2ccc(SCCC)cc2s1,49.7% (inactive)
19,CCN(CC)c1ccc(C2CC(c3cc(OC)c(OC)c(OC)c3)=NN2)cc1 (stereo not drawn),67.9% (inactive)
20,c1ccc2nc(Cn3cc[n+](Cc4ccc5ccccc5n4)c3)ccc2c1,70.8% (inactive)

row,Compound,growth
1,Clc1ccc(OCc2nc(-c3ccccc3)n[nH]2)c(Cl)c1,89.9% (inactive)
2,CC(C)CNCC(=O)Nc1ccc(Cc2ccc(NC(=O)CNCC(C)C)cc2)cc1,68.6% (inactive)
3,O=C(O)c1ccc(-n2cc(/C=N/Nc3ccc(F)cc3)c(-c3cccc(C(F)(F)F)c3)n2)cc1,92.5% (inactive)
4,CCCCCCCCCCCCCCCCCCNCc1ccc(Cl)cc1,4.03% (active)
5,COc1ccc(CCNC=O)cc1OC,89.1% (inactive)
6,O=C(COc1ccc(Cl)cc1Cl)N1N=C(c2ccc(Cl)cc2Cl)CC1(O)c1cc(F)c(Cl)cc1Cl (stereo not drawn),149% (inactive)
7,Cc1nccc2c3ccc(OCc4cn(Cc5ccc(Br)cc5)nn4)cc3n(CCCc3ccccc3)c12,88.9% (inactive)
8,COc1ccc(-c2c(C#N)cnc(N)c2-c2nc3cc(C)c(C)cc3[nH]2)cc1,99.3% (inactive)
9,O=c1c2ccccc2[nH]n1Cc1ccc2c(c1)OCO2,92.6% (inactive)
10,COc1cc(Nc2ncccc2C(=O)Nc2nc3ccc(F)cc3s2)cc(OC)c1OC,57.2% (inactive)
11,Cc1ccc(Cn2cc(COc3ccc4c5ccnc(C)c5n(CCCc5ccccc5)c4c3)nn2)cc1,98.9% (inactive)
12,O=C(Nc1ccc(-n2ccc3c(NC(=O)c4ccccc4)ncnc32)cc1)Nc1ccc(Cl)c(C(F)(F)F)c1,8.8% (active)
13,CCCCOc1c(N)cc(Cl)cc1C(=O)OCCN(CC)CC,94.1% (inactive)
14,CC(Cl)(CCl)CS(=O)(=O)c1ccc(Cl)cc1 (stereo not drawn),92.6% (inactive)
15,CCc1c(C)c2cc3c(c(C)c2oc1=O)OCC(=O)N3,52.4% (inactive)
16,Cc1ccc(NC(=O)CN2CCOCC2)cc1Cl,92.8% (inactive)
17,CC1(C)CC(=O)C2=C(C1)OC1=C(C(=O)CC(C)(C)C1)C2c1ccc(OCc2cn(-c3ccc(F)cc3F)nn2)cc1,88.9% (inactive)
18,COc1cccc(-c2nc3sccn3c2-c2ccnc(NCCNC(=O)Nc3cccc(C(F)(F)F)c3)n2)c1,94.9% (inactive)
19,CN(C)c1ccc(/C=N/N=C(N)N)cc1,82.2% (inactive)
